{"source": "PubChem BioAssay (NCATS)", "note": "Inconclusive results are not listed. Values without a mark were called inactive. The source made the active and inactive calls. Calls follow the shape of the dose curve; as a rule, active = well fitted inhibition curve with a large enough effect; inconclusive = small, poorly fitted or top-dose-only effect; inactive = flat fitted curve, though single readings scatter."}
{"tested_on": "WaGa", "assay": "qHTS assay to identify novel small-molecules to repurpose for Merkel cell carcinoma treatment (AID 1296009); also: nearly all actives have a fitted effect of over 60% in size; also: potency is read from the fitted curve at half-maximal effect; as to activity change, negative = cytotoxicity: % is scaled to controls: 0 for no effect and ±100 for the full control effect", "conditions": "MCC and control cell lines, CellTiter-Glo viability, 72 h; series mostly up to 46 µM; activity change, negative = cytotoxicity: at the top concentration", "method_in_brief": "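qHTS format: cells treated with library compounds in DMSO across 8 (NPC) or 11 (MIPE) concentrations. Readout after 72 hr at 37 degree celsius was CellTiter-Glo luminescence.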"}
{"compound": "CCCCC(CC)CN1CN(CC(CC)CCCC)CC(C)(N)C1", "note": "(centres undefined)", "activity change, negative = cytotoxicity": "-17.3%"}
{"compound": "Cc1cc(CC(=O)O)c(C)n1-c1ccc(Cl)cc1", "activity change, negative = cytotoxicity": "-13.3%"}
{"compound": "C#C[C@]1(O)CC[C@H]2[C@@H]3[C@H](C)CC4=C(CCC(=O)C4)[C@H]3CC[C@@]21C", "Potency": "18.8 µM (active)"}
{"compound": "NCCNC(=O)c1ccc(Cl)cn1", "activity change, negative = cytotoxicity": "18.6%"}
{"compound": "CC(=O)O[C@]1(C(C)=O)CC[C@H]2[C@@H]3C=C(Cl)C4=CC(=O)CC[C@]4(C)[C@H]3CC[C@@]21C", "activity change, negative = cytotoxicity": "-16.2%"}
{"compound": "CC(=C(CCOC(=O)C(C)C)SSC(CCOC(=O)C(C)C)=C(C)N(C=O)Cc1cnc(C)nc1N)N(C=O)Cc1cnc(C)nc1N", "activity change, negative = cytotoxicity": "-16.4%"}
{"compound": "CCO[C@@H]1O[C@H](C(COCc2ccccc2)OCc2ccccc2)[C@H](OCc2ccccc2)[C@H]1O", "note": "(some centres undefined)", "Potency": "26.6 µM (active)"}
{"compound": "C=C1c2cccc(O)c2C(O)=C2C(=O)[C@]3(O)C(O)=C(C(N)=O)C(=O)[C@@H](N(C)C)[C@@H]3[C@@H](O)[C@H]12", "activity change, negative = cytotoxicity": "1.88%"}
{"compound": "O=[N+]([O-])c1ccc(/C=N\\O)o1", "Potency": "23.7 µM (active)"}
{"compound": "C[N+]1(CC2COC(c3ccccc3)(C3CCCCC3)O2)CCCCC1", "note": "(centres undefined)", "Potency": "18.8 µM (active)"}
{"compound": "CCCCc1cc2ccccc2c(OCCN(C)C)n1", "Potency": "21.1 µM (active)"}
{"compound": "C#C[C@]1(O)CC[C@H]2[C@@H]3CCc4cc(OC)ccc4[C@H]3CC[C@@]21C", "activity change, negative = cytotoxicity": "11.7%"}
{"compound": "O=C(CCN1CCN2CCCC2C1)N1c2ccccc2Sc2ccc(Cl)cc21", "note": "(centres undefined)", "activity change, negative = cytotoxicity": "-17.8% [at 16.1 µM]"}
{"compound": "O=C(Nc1ccccc1)OCC(CN1CCCCC1)OC(=O)Nc1ccccc1", "note": "(centres undefined)", "activity change, negative = cytotoxicity": "-9.44%"}
